Reference: PubChem BioAssay (NCATS)
Records with an inconclusive call do not appear. Active and inactive are the calls of the source. Unless noted, calls come from the whole dose curve; as a rule, active = well fitted curve in the direction sought with a large enough effect; inconclusive = small, poorly fitted or top-dose-only effect, or another doubt; inactive = no such curve, though single readings can be large; an effect the other way counts as inactive or inconclusive.

Assays:
[1] = Confirmation and Secondary Assay for Modulators of Hemoglobin Beta Chain Splicing at IVS2 705 locus (AID 930); details: HeLa EGFP-705 splicing reporter, GFP fluorescence, 48 h; series mostly up to 46.1 µM;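 note: HeLa cells stably expressing the EGFP-705 splicing reporter; GFP fluorescence per well restored by corrected splicing of the IVS2-705 intron in EGFP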
Method in brief: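 Stable HeLa line with EGFP disrupted by mutant beta-globin intron 2 (705). Overnight attachment, then 2 days of compound at 37C, 5% CO2. Signal: peak GFP intensity summed over objects 5-250 µm.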

[2] = Cell Viability - LYMP2-001 (AID 921); details: LYMP2-001 lymphoblastoid cell viability; series mostly up to 92.2 µM; note: nearly all actives have a fitted effect of over 70% in size
Method in brief: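 Human lymphoblastoid LYMP2-001 cells, 2500 per well, in complete medium, treated 24 h at 37 C. Viability from cellular ATP by CellTiter-Glo luminescence; AC50 from Hill-equation fits of qHTS concentration-response.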

[3] = MultiTox-Fluor Cytotoxicity Assay - LYMP1-001 - Dead Cells (AID 946); details: LYMP1-001 lymphoblastoid cells, dead-cell protease fluorescence; series mostly up to 92.2 µM
Method in brief: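 LYMP1-001 lymphoblastoid cells (2500/well) treated 16 h at 37 C. Dead-cell protease cleavage of bis-AAF-R110 read at Ex/Em 485/520. Normalized to DMSO and 15 uM tetraoctylammonium bromide; AC50 from Hill fits.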

[4] = MultiTox-Fluor Cytotoxicity Assay - LYMP1-001 - Live Cells (AID 947); details: LYMP1-001 lymphoblastoid cells, live-cell protease fluorescence viability; series mostly up to 92.2 µM
[5] = Cell Viability - LYMP1-002 - Assay at 16 hr (AID 948); details: LYMP1-002 lymphoblastoid cell viability; series mostly up to 92.2 µM
Method in brief: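 LYMP1-002 human lymphoblastoid cells, 2500/well, were treated with compounds for 16 hr at 37 C in complete medium. Viability was read as intracellular ATP by CellTiter-Glo luminescence, and AC50 was derived from a Hill fit to concentration-response data.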

[6] = MultiTox-Fluor Cytotoxicity Assay - LYMP1-002 - Live Cells (AID 955); details: LYMP1-002 lymphoblastoid live-cell protease fluorescence viability; series mostly up to 46.1 µM
Method in brief: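 Human lymphoblastoid LYMP1-002 cells, 2500/well, treated 16 h at 37 C in complete medium. Live-cell protease activity via GF-AFC fluorescence (Ex/Em 405/510) after 60 min reagent incubation; AC50 from Hill fits.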

[7] = MultiTox-Fluor Cytotoxicity Assay - LYMP1-002 - Dead Cells (AID 960); details: LYMP1-002 lymphoblastoid cells, dead-cell protease fluorescence; series mostly up to 46.1 µM; note: nearly all actives have a fitted effect of over 60% in size
Method in brief: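 Human lymphoblastoid LYMP1-002 cells, 2500/well, treated 16 h at 37 C; dead-cell protease cleavage of bis-AAF-R110 read by fluorescence (485/520); normalized to DMSO and 15 uM tetraoctylammonium bromide; AC50 from Hill fit.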

[8] = MultiTox-Fluor Cytotoxicity Assay - LYMP1-003 - Dead Cells (AID 961); details: LYMP1-003 lymphoblastoid cells, dead-cell protease fluorescence; series mostly up to 92.2 µM; note: nearly all actives have a fitted effect of over 70% in size
Method in brief: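 LYMP1-003 human lymphoblastoid cells (2500/well) exposed to compound 16 h at 37 C in complete medium; dead-cell protease read with bis-AAF-R110 fluorescence (Ex/Em 485/520) after 60 min at room temperature. Normalized to DMSO and 15 uM tetraoctylammonium bromide; AC50 from Hill fit.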

[9] = Cell Viability - LYMP1-003 - Assay at 40 hr (AID 964); details: LYMP1-003 lymphoblastoid viability; series mostly up to 92.2 µM; note: nearly all actives have a fitted effect of over 60% in size
Method in brief: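 LYMP1-003 human lymphoblastoid cells, 2500/well, preincubated 5 h at 37 C, then treated with compound for 40 h at 37 C. Intracellular ATP read by CellTiter-Glo luminescence after 30 min at room temperature; AC50 from Hill-equation fits.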

[10] = Cell Viability - LYMP2-003 (AID 965); details: LYMP2-003 lymphoblastoid cell viability; series mostly up to 92.2 µM;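 note: cells exposed to compounds for 24 h before reading; nearly all actives have a fitted effect of over 50% in size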
Method in brief: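 Human lymphoblastoid LYMP2-003 cells, 2500/well, exposed to compounds for 24 h at 37 C in complete medium. Viability read as intracellular ATP by CellTiter-Glo luminescence; AC50 from Hill-equation fits of qHTS concentration-response data.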

[11] = Cell Viability - LYMP2-005 (AID 967); details: LYMP2-005 lymphoblastoid cell viability; series mostly up to 92.2 µM
Method in brief: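 Human lymphoblastoid LYMP2-005 cells, 2,500 per well in complete medium, rested 5 h at 37C then compound-treated 24 h at 37C. Intracellular ATP read by CellTiter-Glo luminescence after 30 min at room temperature; AC50 from Hill-equation fits of concentration-response data.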

[12] = Cell Viability - LYMP2-009 (AID 968); details: LYMP2-009 lymphoblastoid cell viability; series mostly up to 92.2 µM; note: nearly all actives have a fitted effect of over 55% in size
[13] = Cell Viability - LYMP2-011 (AID 969); details: LYMP2-011 lymphoblastoid cells viability; series mostly up to 92.2 µM; note: nearly all actives have a fitted effect of over 60% in size
Method in brief: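 2500 cells/well in complete medium, compound-treated 24 h at 37 C. Viability read as intracellular ATP by CellTiter-Glo luminescence after 30 min at room temperature. AC50 from Hill fits of qHTS concentration-response data.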

[14] = Cell Viability - LYMP2-013 (AID 970); details: LYMP2-013 lymphoblastoid cells viability; series mostly up to 92.2 µM; note: nearly all actives have a fitted effect of over 55% in size
Method in brief: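 Human lymphoblastoid LYMP2-013 cells, 2500/well, treated 24 h at 37 C in complete medium; viability as intracellular ATP by CellTiter-Glo luminescence after 30 min. AC50 from Hill fits of qHTS concentration-response.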

[15] = Cell Viability - LYMP2-017 (AID 972); details: LYMP2-017 lymphoblastoid cell viability; series mostly up to 92.2 µM; note: nearly all actives have a fitted effect of over 55% in size
Method in brief: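 LYMP2-017 human lymphoblastoid cells (2500/well) settled 5 hr at 37 C, then exposed to compound 24 hr at 37 C in complete medium. Viability taken as intracellular ATP by CellTiter-Glo luminescence after 30 min at RT; AC50 from Hill fits.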

[16] = Cell Viability - LYMP2-021 (AID 974); details: LYMP2-021 lymphoblastoid cells viability; series mostly up to 92.2 µM;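 note: compound exposure lasts 24 hours at 37 °C; nearly all actives have a fitted effect of over 55% in size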
Method in brief: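 Human lymphoblastoid LYMP2-021 cells, 2500/well in complete medium, treated 24 hours at 37 C. Intracellular ATP by CellTiter-Glo luminescence (30 min, RT); AC50 from Hill fits of concentration-response.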

[17] = molecular target: Muscarinic acetylcholine receptor M1 (Rattus norvegicus) (UniProt P08482); assay: qHTS Assay for Antagonists of Acetylcholine Muscarinic M1 Receptor: Kinetic Measurement of Intracellular Calcium Response (AID 943); details: M1-expressing cells, kinetic intracellular calcium fluorescence; series mostly up to 35.3 µM; note: nearly all actives have a fitted effect of over 75% in size
Method in brief: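 CHO cells expressing rat M1 receptor, Fluo-4 loaded, preincubated 10 min with compound, then stimulated with EC80 carbachol (100 nM final). Kinetic calcium fluorescence over 4 min; response taken as peak over basal signal.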

[18] = molecular target: Muscarinic acetylcholine receptor M1 (Rattus norvegicus) (UniProt P08482); assay: qHTS Assay for Antagonists of Acetylcholine Muscarinic M1 Receptor: Measurement of IP-One Response (AID 944); details: CHO-M1 cells, IP-One HTRF, antagonist mode; series mostly up to 46.1 µM; note: nearly all actives have a fitted effect of over 75% in size
Method in brief: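 CHO cells stably expressing rat M1, pretreated 10 min with compound, then stimulated 30 min with carbachol at EC80 (200 nM) in LiCl-containing buffer pH 7.4; IP1 accumulation read by HTRF competition (665/620 nm).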

[19] = molecular target: Pyruvate kinase (Leishmania mexicana) (UniProt Q27686); assay: qHTS Validation Assay for Inhibitors of Leishmania Mexicana Pyruvate Kinase (AID 945); details: purified L. mexicana pyruvate kinase, enzyme activity, E451W mutant enzyme; series mostly up to 57.5 µM
Method in brief: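 Mutant LmPYK (E451W), 0.2 nM, plus 0.5 mM PEP and 0.1 mM ADP in 50 mM imidazole pH 7.2 containing 0.01% Tween 20 and 0.05% BSA. Incubated 1 h at room temperature; luminescence via PKLight, normalized to DMSO.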

[20] = molecular target: Pyruvate kinase PKM (Homo sapiens) (UniProt P14618); assay: qHTS Assay for Activators of Human Muscle Pyruvate Kinase (AID 954; active = well fitted curve in the direction sought with a large enough effect, not every such curve was filed as active); details: purified human muscle pyruvate kinase, luciferase-coupled luminescence, 1 h; series mostly up to 57.5 µM
Method in brief: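 Purified human PKM2 (0.1 nM) with 0.5 mM PEP (Km) and 0.1 mM ADP in 50 mM imidazole pH 7.2, KCl, MgCl2, 1 h at room temperature; ATP formed read by coupled luciferase luminescence. Normalized to no-enzyme/110 uM thiadiazolimine inhibition; 0.3 nM enzyme column for activation.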

Measured: outcome

Chain of Muscarinic acetylcholine receptor M1 (Rattus norvegicus) (P08482 whole entry, looked up): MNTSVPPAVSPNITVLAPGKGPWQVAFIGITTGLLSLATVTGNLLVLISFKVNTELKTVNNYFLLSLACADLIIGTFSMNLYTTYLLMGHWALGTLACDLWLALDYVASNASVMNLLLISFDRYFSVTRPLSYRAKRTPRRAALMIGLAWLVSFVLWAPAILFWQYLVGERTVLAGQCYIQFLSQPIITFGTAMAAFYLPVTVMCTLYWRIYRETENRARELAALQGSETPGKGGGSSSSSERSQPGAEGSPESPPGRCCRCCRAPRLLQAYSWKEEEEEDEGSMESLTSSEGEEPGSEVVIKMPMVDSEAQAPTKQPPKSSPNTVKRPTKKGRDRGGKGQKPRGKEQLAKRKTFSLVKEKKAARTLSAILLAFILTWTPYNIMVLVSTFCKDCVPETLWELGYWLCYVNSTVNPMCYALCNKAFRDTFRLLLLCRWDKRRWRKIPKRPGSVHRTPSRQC
Chain of Pyruvate kinase PKM (Homo sapiens) (P14618 whole entry, looked up): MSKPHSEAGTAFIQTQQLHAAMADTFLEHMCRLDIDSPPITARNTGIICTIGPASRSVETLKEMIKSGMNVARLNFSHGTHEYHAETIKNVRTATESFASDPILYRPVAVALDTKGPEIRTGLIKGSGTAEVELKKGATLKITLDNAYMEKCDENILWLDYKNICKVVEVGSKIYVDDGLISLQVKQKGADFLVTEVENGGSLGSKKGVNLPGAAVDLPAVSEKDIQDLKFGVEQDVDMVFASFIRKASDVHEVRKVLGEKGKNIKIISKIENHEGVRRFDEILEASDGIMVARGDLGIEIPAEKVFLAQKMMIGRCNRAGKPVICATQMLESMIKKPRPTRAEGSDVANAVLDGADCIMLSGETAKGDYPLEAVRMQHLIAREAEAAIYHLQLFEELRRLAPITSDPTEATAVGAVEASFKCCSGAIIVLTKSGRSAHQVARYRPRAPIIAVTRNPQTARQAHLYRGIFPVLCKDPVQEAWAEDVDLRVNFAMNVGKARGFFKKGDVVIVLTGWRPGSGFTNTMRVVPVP
Chain of Pyruvate kinase (Leishmania mexicana) (Q27686 2-499 E452W): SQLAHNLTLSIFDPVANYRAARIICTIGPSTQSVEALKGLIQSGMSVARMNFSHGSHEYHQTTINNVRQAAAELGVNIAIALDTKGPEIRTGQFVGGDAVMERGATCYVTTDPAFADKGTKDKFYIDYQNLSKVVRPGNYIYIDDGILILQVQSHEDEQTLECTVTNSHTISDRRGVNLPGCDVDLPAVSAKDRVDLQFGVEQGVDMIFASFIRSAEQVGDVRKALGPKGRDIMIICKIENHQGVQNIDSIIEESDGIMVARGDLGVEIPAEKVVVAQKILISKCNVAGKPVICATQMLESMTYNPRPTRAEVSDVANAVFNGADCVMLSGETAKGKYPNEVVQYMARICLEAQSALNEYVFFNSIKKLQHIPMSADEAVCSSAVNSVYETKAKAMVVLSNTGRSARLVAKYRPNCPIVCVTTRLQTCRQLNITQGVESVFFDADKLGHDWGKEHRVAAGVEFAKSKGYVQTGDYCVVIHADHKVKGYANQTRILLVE

NC(N)=NCCN1CCCCCCC1
inactive: [1]

Cc1[nH]c(C)c(Cl)c(=O)c1Cl
inactive: [1]

CC(=O)Nc1cccc(O)c1
not listed: [17] | [18] | [19] | [20]
inactive: all other assays above

CCCCCC(N)=O
not listed: [1] | [17] | [18] | [19] | [20]
inactive: all other assays above

CC(=O)Nc1ccccc1
not listed: [17] | [18] | [19] | [20]
inactive: all other assays above

CCS(=O)(=O)CCn1c([N+](=O)[O-])cnc1C
inactive: [1]

COc1ccc(O)cc1
not listed: [1] | [17] | [18] | [19] | [20]
inactive: all other assays above

CC(=O)Nc1ccc(C(=O)O)cc1
not listed: [1] | [17] | [18] | [19] | [20]
inactive: all other assays above

O=C(CCBr)N1CCN(C(=O)CCBr)CC1
inactive: [1]

CCN(CC)C(=O)c1cccc(C)c1
not listed: [17] | [18] | [19] | [20]
inactive: all other assays above

C/C=C/C(=O)N(CC)c1ccccc1C
inactive: [1]

CC(=O)NS(=O)(=O)c1ccc(N)cc1
not listed: [4] | [17] | [18] | [19] | [20]
inactive: all other assays above

O=C1C(c2[nH]c3ccccc3c2O)=Nc2ccccc21
not listed: [1] | [17] | [18] | [19] | [20]
inactive: all other assays above

CCN(CC)CCOC(=O)C(c1ccccc1)c1ccccc1
inactive: [1]

FC(F)(F)C(Cl)Br (stereo unspecified)
not listed: [1] | [17] | [18] | [19] | [20]
inactive: all other assays above

CCCCOC(=O)c1ccc(N)cc1
not listed: [17] | [18] | [19] | [20]
inactive: all other assays above

Cc1cc(=O)[nH]c(=S)[nH]1
not listed: [17] | [18] | [19] | [20]
inactive: all other assays above

C[n+]1ccccc1/C=N/O
inactive: [1]

CCOC(N)=O
inactive: [1]

O=C(c1ccccc1)C(O)c1ccccc1 (stereo unspecified)
not listed: [1] | [17] | [18] | [19] | [20]
inactive: all other assays above

C=CCNC(N)=S
not listed: [1] | [17] | [18] | [19] | [20]
inactive: all other assays above

O=C(O)CCCCC1CCSS1 (stereo unspecified)
not listed: [17] | [18] | [19] | [20]
inactive: all other assays above

CNCc1ccccc1
inactive: [1]

CC1CC(OC(=O)c2ccccc2O)CC(C)(C)C1 (stereo unspecified)
not listed: [17] | [18] | [19] | [20]
inactive: all other assays above

Cc1c(N(C)C)c(=O)n(-c2ccccc2)n1C
not listed: [1] | [7] | [17] | [18] | [19] | [20]
inactive: all other assays above

CCCC(O)C(CC)CO (stereo unspecified)
not listed: [1] | [17] | [18] | [19] | [20]
inactive: all other assays above

C=CCSCC1Nc2cc(Cl)c(S(N)(=O)=O)cc2S(=O)(=O)N1 (stereo unspecified)
inactive: [1]

Cc1cccc(C(=O)O)c1O
inactive: [1]

CC(=O)OCC(COC(C)=O)OC(C)=O
not listed: [17] | [18] | [19] | [20]
inactive: all other assays above

Nc1ccc(S(=O)(=O)c2ccc(N)cc2)cc1
not listed: [17] | [18] | [19] | [20]
inactive: all other assays above

COc1ccc(NS(=O)(=O)c2ccc(N)cc2)nn1
inactive: [1]

Cc1cc(C)nc(NS(=O)(=O)c2ccc(N)cc2)n1
not listed: [17] | [18] | [19] | [20]
inactive: all other assays above

NC(=O)c1ccc([N+](=O)[O-])cc1Cl
inactive: [1]

CCCCCCCC(=O)OCC(COC(=O)CCCCCCC)OC(=O)CCCCCCC
not listed: [1] | [17] | [18] | [19] | [20]
inactive: all other assays above

NC(=O)CC[C@@H](N)C(=O)O
inactive: [17] | [18] | [19] | [20]

CN1C(C)(C)CCCC1(C)C
inactive: [17] | [18] | [19] | [20]

O=C1c2cccc(O)c2C(=O)c2c(O)cccc21
inactive: [3] | [4] | [5] | [6] | [7] | [8] | [9] | [11] | [12] | [14] | [16]
